# Screens from PubChem.
# The list is not random: actives were taken first. Their share in the collection is about 5.9%.
# NR0B1 inh: DAX1 (NR0B1) inhibitors, primary screen, cell-based, HEK293, Gal4-DAX1, luciferase luminescence; actives 0.99% (n = 340,000); inhibition, % at 6.75 µM; HEK293 Gal4-DAX1 luciferase reporter; Nuclear receptor subfamily 0 group B member 1 (Homo sapiens), P51843;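 active means inhibition above the mean over all tested compounds plus 3 SD, cut at about 4.2% in these data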;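 further: 0% = DAX1-transfected cells with DMSO and 100% = empty-vector control cells with DMSO; inhibition shows as a rise in luminescence from relieved DAX1 repression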
# HSF-1 act: HSF-1 activators, primary screen, NIH3T3-HGL cells, MG132 stress, luminescence, single point; NIH3T3-HGL HSF-1 luciferase reporter, 8 h; 100% = twice DMSO control signal; activation, % at 9 µM; actives 1.7% (n = 300,000); AID 504408, 2011;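 active means mean replicate activation of at least 50% with a set share of replicates each reaching 50%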;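 further: 0% = median of the neutral control wells and 100% = twice that signal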
# AHR activator: AHR activators, primary screen, cell-based, luminescence, luciferase reporter, human; AID 2796, 2010; Aryl hydrocarbon receptor (Homo sapiens), P35869; AHR-responsive luciferase reporter cells; actives 2.5% (n = 320,000); activation, % at 5 µM; in the data active means activation above about 47%;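 further: 0% = vehicle wells and 100% = reference agonist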
# HSF1 inh: HSF1 inhibitors in luciferase reporter cells, primary screen, cell-based, NIH3T3, luminescence. NIH3T3-HGL HSE-luciferase, MG132-induced, luminescence 8 h; stronger effect = lower value. activity change, negative = inhibition, % at 7.5 µM (by protocol). actives 0.77% (n = 300,000). AID 2098, 2009;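 active means more than half of replicate wells show activity change below -50%, luminescence cut by over half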;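 further: luciferase reports HSF-1 transcriptional activity via heat shock element; 0% = median of DMSO wells and -100% = zero luminescence signal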
# HSP90 inh: HSP90 inhibitors, primary screen, cell lysate, luminescence | Rabbit reticulocyte lysate, luciferase refolding luminescence, 3 h | actives 0.91% (n = 290,000) | inhibition, % at 5.6 µM | Heat shock protein HSP 90 (rabbit reticulocyte lysate; luciferase refolding);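 active means inhibition above the screen-wide mean plus 3 SD, computed separately per campaign, cut at about 16% in these data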;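 further: 0% = DMSO wells and 100% = 60 µM geldanamycin wells; inhibitors lower the luminescence because luciferase stays unfolded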
# GAA850 FXN act: FXN promoter activators, primary screen, cell-based, luciferase luminescence, HEK293 lucGAA850. HEK293 lucGAA850 FXN promoter luciferase reporter, 24 h; percent of 10 µM SAHA response. activation, % at 6 µM. actives 0.56% (n = 360,000);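 active means activation above the average of all compounds screened plus 3 SD, cutoff fixed separately per campaign, cut at about 7.5% in these data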;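 further: 0% = DMSO wells and 100% = 10 µM SAHA wells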
# AHR act cf: AHR activators, confirmation, cell-based, luminescence, luciferase reporter, human. activation, % at 9 µM. AID 2845, 2010. shares compounds with AHR activator. actives 87% (n = 2,300). human cells, AHR-responsive luciferase reporter; in the data active means activation above about 49%;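 further: HepG2 hepatoma cells carrying a DRE-driven firefly luciferase reporter; 0% = vehicle wells and 100% = reference agonist wells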
# PXR act counter: human PXR activators, counter-screen for AHR activator project, cell-based, luciferase luminescence; shares compounds with AHR activator; actives 88% (n = 2,300); cell-based PXR reporter; activation, % at 11.6 µM; AID 434939, 2010; in the data active means activation above about 11%;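 further: human hepatoma DPX-2 cells expressing full-length human PXR; 0% = DMSO and 100% = reference agonist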
# * marks the source's active call; other numbers are inactive results; / = no result given; + = active, no number.
SMILES,NR0B1 inh,HSF-1 act,AHR activator,HSF1 inh,HSP90 inh,GAA850 FXN act,AHR act cf,PXR act counter
O=C(CN(Cc1ccccc1Cl)C(=O)c1csnn1)NCc1ccccc1,-1,14,0,6,-2,-1,/,/
COc1ccc(C)cc1NC(=O)C(OC(=O)CNC(=O)c1ccc(Br)cc1)c1ccccc1 (stereo not given),1,0,81*,3,9,2,85*,51*
CC(C)(C)c1ccc(COC(=O)Nc2ccc(F)cc2)cc1,-1,5,2,-6,-1,5,/,/
Cn1c(NC(=O)c2cccc(C(F)(F)F)c2)cc(=O)n(C)c1=O,0,-12,136*,2,5,-1,120*,16*
Cc1c(C(=O)NC(=S)NCc2cccnc2)cccc1[N+](=O)[O-],0,22,28,2,-1,4,/,/
COc1cc(C(=O)NC2CCN(C)CC2)ccc1Nc1ncc2c(n1)N(C1CCCCC1)CCC(=O)N2C,-1,/,/,/,/,-6,/,/
CCOc1ccccc1Oc1cn[nH]c1-c1ccc(OCC(=O)NN)cc1O,0,2,107*,-1,0,1,68*,15*
Clc1ccc(-n2cccc2CN2CCc3c([nH]c4ccccc34)C2c2ccccn2)nc1 (stereo not given),1,6,24,-2,0,1,/,/
S=C(Nc1ccccc1)N1CCCCC1,0,11,0,3,-1,3,/,/
Cn1cnnc1SCC(=O)NCCC(c1ccccc1)c1ccccc1,0,-11,-2,0,-4,-1,/,/
COCCOC(=O)c1[nH]c2c(c1C)C(=O)CC(c1ccccc1)C2 (stereo not given),2,-35,115*,-20,1,2,56*,124*
CC(C)N(Cc1nccn1C)C(=O)C1CCC(=O)N(CCc2ccccc2)C1 (stereo not given),1,/,/,/,/,0,/,/
Cc1cn2nc(N)c3ccccc3c2n1,-1,/,18,/,-2,2,/,/
O=C(Nc1ccccc1OCc1ccccc1)c1ccccc1Br,1,16,103*,12,4,1,105*,43*
CC(/C=C/c1cccc([N+](=O)[O-])c1)=N/NC(=O)c1cccnc1,1,36,85*,7,3,5,77*,/
CCN(CC)S(=O)(=O)c1cccc(C(=O)NCC2(N3CCOCC3)CCCCC2)c1,0,/,/,/,/,1,/,/
S=c1nc2ccccc2c2nc(-c3ccccc3Cl)[nH]n12,0,4,134*,0,4,2,129*,28*
NCCCn1c(C(=O)c2ccc(Cl)cc2)c2ccc(C(F)(F)F)cc2[n+]1[O-],1,-2,100*,-4,/,2,104*,29*
CCN(Cc1ccccc1)c1ccc(/C=C(\C#N)c2ccccn2)cc1,3,103*,86*,53,0,7,70*,44*
Cc1cc(SCC(=O)c2cccs2)nc2c(C)cccc12,1,36,83*,4,2,3,100*,65*
COc1cc2c(cc1NC(=O)/C=C/c1cc(OC)c(OC)c(OC)c1)oc1ccccc12,-3,-56,88*,-48,-1,-4,53*,10*
O=C(Nc1ccccc1)c1ccc(NCC2CCCO2)c([N+](=O)[O-])c1 (stereo not given),0,35,20,18,0,-2,/,/
Cc1nc(NCCOc2ccccc2)sc1C(=O)Nc1ccccc1,-1,18,88*,16,0,1,145*,47*
CCc1ccc(N=Nc2ccc(O)c3[nH]cnc23)cc1,5.3*,/,101*,/,/,4,93*,11*
COc1ccc(-c2cc(C(=O)Nc3ccc(C(N)=O)cc3)c3ccccc3n2)cc1,0,33,28,16,-4,2,/,/
SMILES,NR0B1 inh,HSF-1 act,AHR activator,HSF1 inh,HSP90 inh,GAA850 FXN act,AHR act cf,PXR act counter
CC(=O)Nc1ccc(CN(C)c2c(C)nc3ccc(C(=O)NCCc4ccccn4)cn23)cc1,/,/,/,/,/,3,/,/
O=[N+]([O-])c1cccc(C(=Nc2ccccc2Cl)NO)c1,0,-3,85*,7,1,0,73*,50*
Cc1cccc(NC(=O)CCS(=O)(=O)c2ccc3nc(C)sc3c2)c1,/,/,/,/,/,1,/,/
O=C1c2cccc3cccc(c23)C(=O)N1CCCSc1ncn[nH]1,1,5,101*,-1,-5,2,88*,57*
CC(NC(=O)c1ccco1)c1nc(-c2ccc(Cl)cc2)no1 (stereo not given),0,9,3,9,8,0,/,/
Cc1c(C2(O)CCCCC2)[nH]c2ccc(C(F)(F)F)cc12,-1,/,80*,/,/,-3,81*,44*
Cc1cc(C)c(C)c(S(=O)(=O)N2CCC(C(=O)N3CCCC3)CC2)c1C,1,/,0,/,/,1,/,/
FC(F)(F)c1cc(-c2ccccc2)nc(NCc2cccnc2)n1,-1,-3,90*,2,0,1,28,43*
O=C(c1ccc2ccccc2c1)N1CCN(Cc2ccccc2)CC1,0,20,7,2,-6,4,/,/
COc1ccc(C)c2sc(NC(=O)C3=COCCO3)nc12,-1,-76,84*,-69*,1,1,66*,19*
CCOC(=O)Nc1nnc(-c2ccccc2OC)s1,0,1,98*,3,-2,2,125*,29*
Nc1c(Cl)cc(C2=NCCn3c2c2ccccc2[n+]3[O-])cc1Cl,1,-4,85*,-5,/,2,101*,20*
O=C1CC(c2ccc(O)c(O)c2)Oc2cc(O)cc(O)c21 (stereo not given),1,15,-1,9,/,3,/,/
O=C(Nc1ccc(Cl)cc1)c1ccc(S(=O)(=O)N2CCOCC2)cc1,-2,-6,80*,-6,-1,-2,86*,17*
Cc1nnc(N2C(=O)c3cccc4c([N+](=O)[O-])ccc(c34)C2=O)s1,-1,40,87*,36,2,-1,100*,/
